According to PubChem BioAssay (Tox21):
Where “and” joins values, the source holds several entries; their conditions need not be identical. Equal entries are not always repeated. Records with an inconclusive call do not appear. The source holds several records for some structures; these can differ, active in one and inactive in another. Calls of active or inactive are those of the source. Unless noted, calls come from the whole dose curve; as a rule, active = well fitted curve in the direction sought with a large enough effect in the repeat runs; inconclusive = weak or mixed curves; inactive = no such curve, though single readings can be large; an effect the other way counts as inactive or inconclusive.

Experiments:
[1] = qHTS assay for small molecule agonists of the p53 signaling pathway (AID 651631; calls by dose curve; note: nearly all actives have a fitted effect of over 15% in size; note: potency is the fitted concentration of half-maximal effect)
In short: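 HCT-116 p53RE-bla reporter line, 16 h compound treatment at 37 °C, then fluorescence after 2 h with B/G FRET substrate.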

[2] = qHTS assay for small molecules that induce genotoxicity in human embryonic kidney cells expressing luciferase-tagged ATAD5 (AID 651632); note: nearly all actives have a fitted effect of over 15% in size; note: potency is the fitted concentration of half-maximal effect
In short: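 HEK293T cells carrying luciferase-tagged ATAD5 were given compound or DMSO vehicle and incubated 16 hr at 37C, 5% CO2. Luciferase activity was read after 30 min at room temperature with Amplite; a rise signals genotoxic stress.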

[3] = qHTS assay for small molecule agonists of the p53 signaling pathway - cell viability (AID 651633; calls by dose curve; note: nearly all actives have a fitted effect of over 30% in size; note: potency is the fitted concentration of half-maximal effect)
In short: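 Viability counter-read: CellTiter-Glo luminescence (30 min, room temperature) in the same p53RE-bla plates. These plates had been exposed to compounds for 16 h at 37 C.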

[4] = qHTS assay for small molecules that induce genotoxicity in human embryonic kidney cells expressing luciferase-tagged ATAD5 - cell viability (AID 651634; calls by dose curve; note: nearly all actives have a fitted effect of over 25% in size; note: potency is the fitted concentration of half-maximal effect)
In short: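 HEK293T cells carrying luciferase-tagged ATAD5, 2,000 cells/well, exposed to compound for 15.5 hr at 37C. Viability read as live-cell protease activity by CellTiter-Fluor fluorescence after 30 min at 37C.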

[5] = qHTS assay for small molecule disruptors of the mitochondrial membrane potential - cell viability (AID 720634; calls by dose curve; note: nearly all actives have a fitted effect of over 20% in size; note: potency is the fitted concentration of half-maximal effect)
In short: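 HepG2 cells, 2,000 per well, attached overnight, then treated 1 hr at 37 C, 5% CO2. Viability read as ATP by CellTiter-Glo luminescence after 30 min at room temperature. Read in the same wells as the m-MPI membrane-potential dye assay.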

[6] = qHTS assay for small molecule disruptors of the mitochondrial membrane potential (AID 720635); note: potency is the fitted concentration of half-maximal effect
In short: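 Mitochondrial membrane potential tracked with Mito-MPS dye, red aggregates (ex 540/em 590 nm) against green monomers (ex 490/em 535 nm). Compound treatment 1 hr at 37C, dye 30 min in HepG2.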

[7] = qHTS assay to test for compound auto fluorescence at 590 nm (red) in HepG2 cells (AID 720674)
In short: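 1 hr compound incubation on HepG2 cells, 37 C, 5% CO2; plate read ex 540 nm / em 590 nm; intensities reported as Rose Bengal sodium equivalents.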

[8] = qHTS assay to test for compound auto fluorescence at 460 nm (blue) in HEK293 cells (AID 720678)
In short: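 Measured: blue fluorescence (Ex 405/Em 460 nm) of compound-treated HEK293 cells, incubated overnight at 37C with 5% CO2 and scaled to triamterene equivalents.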

[9] = qHTS assay to test for compound auto fluorescence at 590 nm (red) in HEK293 cells (AID 720679)
In short: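 Using HEK293 cells at 2,000 per well, the screen added 23 nL of each compound after cell attachment and incubated overnight (37C, 5% CO2). The plate reader then captured red-label fluorescence, Ex/Em 540/590nm.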

[10] = qHTS assay to test for compound auto fluorescence at 535 nm (green) in HepG2 cells (AID 720675)

Measured: Potency

CCCCCCCCOC(=O)c1ccccc1C(=O)OCCCCCCCC
inactive: [1] | [2] | [3] | [4] | [5] | [6] | [7] | [8] | [9]

CCOc1cc(C=O)ccc1O
inactive: [1] | [2] | [3] | [4] | [5] | [6] | [7] | [10] | [8] | [9]

OCC(O)CO
inactive: [1] | [2] | [3] | [4] | [5] | [6]

CC(C)c1ccc(CO)cc1
inactive: [1] | [2] | [3] | [4] | [5] | [7] | [10] | [8] | [9]

O=C1C=CC(=O)C=C1
inactive: [1] | [2] | [3] | [4] | [5] | [6] | [7] | [10] | [8] | [9]

O=P(O)(O)CCCl
inactive: [1] | [2] | [3] | [4] | [5] | [6] | [7] | [8] | [9]

COc1ccc(C=O)cc1
inactive: [1] | [2] | [3] | [4] | [5] | [7] | [10] | [8] | [9]

O=C(O)C(F)(F)C(F)(F)C(F)(F)C(F)(F)C(F)(F)C(F)(F)C(F)(F)F
inactive: [1] | [2] | [3] | [4] | [5] | [7] | [10] | [8] | [9]

c1ccc(NNc2ccccc2)cc1
inactive: [1] | [2] | [3] | [4] | [6] | [7] | [10] | [8] | [9]

C#C[C@]1(O)CC[C@H]2[C@@H]3CCC4=CC(=O)CC[C@]4(C)[C@H]3CC[C@@]21C
inactive: [1] | [2] | [3] | [4] | [5] | [7] | [10] | [8] | [9]

Nc1cccnc1
inactive: [1] | [2] | [3] | [4] | [5] | [6] | [7] | [10] | [8] | [9]

CC(C)(OOC(C)(C)c1ccccc1)c1ccccc1
inactive: [1] | [2] | [3] | [4] | [5] | [7] | [10] | [8] | [9]
active: [6] 60.3 µM

CCCCCCCCCCCOC(=O)c1ccccc1C(=O)OCCCCCCCCCCC
inactive: [1] | [2] | [3] | [4] | [5] | [6] | [7] | [10] | [8] | [9]

C=CC(=O)OCCO
inactive: [1] | [2] | [3] | [4] | [5] | [6] | [7] | [10] | [8] | [9]

CCC(CC)Nc1c([N+](=O)[O-])cc(C)c(C)c1[N+](=O)[O-]
active: [6] 49.2 µM
inactive: [1] | [2] | [3] | [4] | [7] | [10] | [8] | [9]

NNC(N)=S
inactive: [1] | [2] | [3] | [4] | [5] | [7] | [8] | [9]
63.5 µM (active) and inactive: [6]

CCCCNC(=O)n1c(NC(=O)OC)nc2ccccc21
active: [1] 13.6 µM and 15.4 µM
inactive: [2] | [3] | [4] | [5] | [6] | [7] | [10] | [8] | [9]

CCOP(=S)(OCC)O/N=C(\C#N)c1ccccc1
inactive: [1] | [2] | [3] | [4] | [6] | [7] | [10] | [8] | [9]
inactive and 54.5 µM (active): [5]

C=C(C)C(=O)OCC1CO1 (centres undefined)
inactive: [1] | [2] | [3] | [4] | [5] | [6] | [7] | [8] | [9]

O=[N+]([O-])c1cccc2ccccc12
inactive: [1] | [2] | [3] | [4] | [5] | [7] | [8] | [9]

CCCCCCOC(=O)c1ccccc1C(=O)OCCCCCC
inactive: [1] | [2] | [3] | [4] | [5] | [7] | [10] | [8] | [9]
active: [6] 27.9 µM

CCCCN(CCCC)N=O
inactive: [1] | [2] | [3] | [4] | [5] | [6] | [7] | [10] | [8] | [9]

O=[N+]([O-])c1c(Cl)c(Cl)c(Cl)c(Cl)c1Cl
inactive: [1] | [2] | [3] | [4] | [5] | [7] | [8] | [9]

CN(C)C(=O)Nc1ccc(Cl)cc1
inactive: [1] | [2] | [3] | [4] | [5] | [6] | [7] | [8] | [9]

CC(C)N(C(=O)SCC(Cl)=C(Cl)Cl)C(C)C
inactive: [1] | [2] | [3] | [4] | [7] | [10] | [8] | [9]
active: [6] 13.5 µM

NCc1cccnc1
inactive: [1] | [2] | [3] | [4] | [5] | [6] | [7] | [8] | [9]

N[C@@H](Cc1ccc(N(CCCl)CCCl)cc1)C(=O)O
inactive: [2] | [3] | [4] | [5] | [7] | [10] | [8] | [9]
active: [1] 13.3 µM and 26.2 µM

CC(C)NC(C)C
inactive: [1] | [2] | [3] | [4] | [5] | [6] | [7] | [8] | [9]

O=[N+]([O-])c1ccc(O)c([N+](=O)[O-])c1
active: [4] 27.4 µM and 27.3 µM | [5] 10.9 µM | [6] 689 nM and 545 nM
inactive: [1] | [2] | [3] | [7] | [8] | [9]

CCOc1cc(Oc2ccc(C(F)(F)F)cc2Cl)ccc1[N+](=O)[O-]
inactive: [1] | [2] | [3] | [4] | [7] | [10] | [8] | [9]
active: [5] 19.5 µM | [6] 17.4 µM and 24.3 µM

CCC(C)(C)c1ccc(O)cc1
inactive: [1] | [2] | [3] | [4] | [7] | [10] | [8] | [9]
55 µM (active) and inactive: [5]
active: [6] 26.6 µM and 17.4 µM and 15.4 µM

Nc1ccc(Cl)cc1N
inactive: [3] | [4] | [5] | [7] | [10] | [8] | [9]
active: [1] 19.3 µM | [2] 56.7 µM and 5.45 µM | [6] 4.5 µM and 770 nM

COC(=O)c1sccc1S(=O)(=O)NC(=O)Nc1nc(C)nc(OC)n1
inactive: [1] | [2] | [3] | [4] | [5] | [6] | [7] | [8] | [9]

Cc1ccccc1[N+](=O)[O-]
inactive: [1] | [2] | [3] | [4] | [5] | [6] | [7] | [10] | [8] | [9]

CC(C)C(=O)OCC(C)(C)C(OC(=O)C(C)C)C(C)C (centres undefined)
30.9 µM (active) and inactive: [3]
inactive: [1] | [2] | [4] | [5] | [7] | [10] | [8] | [9]

COc1ccc(C(CN(C)C)C2(O)CCCCC2)cc1 (centres undefined)
inactive: [1] | [2] | [3] | [4] | [5] | [6] | [7] | [10] | [8] | [9]

O=Cc1ccco1
inactive: [1] | [2] | [3] | [4] | [5] | [6] | [7] | [10] | [8] | [9]

N#CCCCl
inactive: [1] | [2] | [3] | [4] | [5] | [6] | [7] | [8] | [9]

CCN(CC)C(=O)SCc1ccc(Cl)cc1
inactive: [1] | [2] | [3] | [5] | [7] | [10] | [8] | [9]
active: [6] 19.9 µM and 12.2 µM

C[C@]12CCC(=O)C(O)=C1CC[C@@H]1[C@@H]2CC[C@]2(C)C(=O)CC[C@@H]12
inactive: [1] | [2] | [3] | [5] | [6] | [7] | [8] | [9]

c1nc[nH]n1
inactive: [1] | [2] | [3] | [5] | [6] | [7] | [10] | [8] | [9]

C=CCN(CC=C)C(=O)C(Cl)Cl
inactive: [1] | [2] | [3] | [5] | [6] | [7] | [10] | [8] | [9]

O=C(Nc1ccc(Br)cc1)c1cc(Br)cc(Br)c1O
active: [1] 8.41 µM and 1.53 µM and 12.2 µM | [3] 944 nM and 1.08 µM and 2.17 µM | [6] 1.88 µM and 543 nM and 545 nM
inactive: [2] | [5] | [7] | [10] | [8] | [9]

Clc1nc(Cl)nc(Cl)n1
inactive: [1] | [2] | [3] | [5] | [6] | [7] | [8] | [9]

CCN(CC)N=O
inactive: [1] | [3] | [4] | [5] | [6] | [7] | [10] | [8] | [9]
